Assay results published in PubChem BioAssay (Tox21).
Records with an inconclusive call do not appear. Calls of active or inactive are those of the source. Unless noted, calls follow the shape of the dose curve; as a rule, active = well fitted curve in the direction sought with a large enough effect in the repeat runs; inconclusive = weak or mixed curves; inactive = no such curve, though single readings can be large; an effect the other way counts as inactive or inconclusive.

Tests used:
[1] = qHTS assay for small molecule agonists of the p53 signaling pathway (AID 651631; calls by dose curve; also: nearly all actives have a fitted effect of over 15% in size)
Procedure, shortened: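 Beta-lactamase reporter activity under p53 response elements was quantified in HCT-116 cells by FRET fluorescence, following 16 h incubation with test compounds at 37 °C and 2 h substrate development at room temperature.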

[2] = qHTS assay for small molecules that induce genotoxicity in human embryonic kidney cells expressing luciferase-tagged ATAD5 (AID 651632); also: nearly all actives have a fitted effect of over 15% in size
Procedure, shortened: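 HEK293T cells carrying luciferase-tagged ATAD5 were given compound or DMSO vehicle and incubated 16 hr at 37C, 5% CO2. Luciferase activity was read after 30 min at room temperature with Amplite; a rise signals genotoxic stress.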

[3] = qHTS assay for small molecule agonists of the p53 signaling pathway - cell viability (AID 651633; calls by dose curve;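 also: p53RE-bla HCT reporter cells with a stable beta-lactamase p53 reporter; series mostly up to about 83 µM; nearly all actives have a fitted effect of over 30% in size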)
Procedure, shortened: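 p53RE-bla cells, seeded at 4,000 per well and rested 5 h at 37 C/5% CO2, received compounds in DMSO for 16 h at 37 C. CellTiter-Glo was then added, and luminescence was read after 30 min at room temperature to gauge cytotoxicity.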

[4] = qHTS assay for small molecules that induce genotoxicity in human embryonic kidney cells expressing luciferase-tagged ATAD5 - cell viability (AID 651634; calls by dose curve; also: nearly all actives have a fitted effect of over 25% in size)
Procedure, shortened: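 HEK293T cells carrying luciferase-tagged ATAD5, 2,000 cells/well, exposed to compound for 15.5 hr at 37C. Viability read as live-cell protease activity by CellTiter-Fluor fluorescence after 30 min at 37C.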

[5] = qHTS assay for small molecule disruptors of the mitochondrial membrane potential - cell viability (AID 720634; calls by dose curve;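 also: human HepG2 liver cancer cells; series mostly up to about 83 µM; nearly all actives have a fitted effect of over 20% in size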)
Procedure, shortened: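 HepG2 cells, 2,000 per well, attached overnight, then treated 1 hr at 37 C, 5% CO2. Viability read as ATP by CellTiter-Glo luminescence after 30 min at room temperature. Read in the same wells as the m-MPI membrane-potential dye assay.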

[6] = qHTS assay for small molecule disruptors of the mitochondrial membrane potential (AID 720635); also: potency is read from the fitted curve at half-maximal effect
Procedure, shortened: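 HepG2 cells (2,000/well) attached overnight at 37C, then took compound for 1 hr at 37C, 5% CO2. Mito-MPS dye was added for 30 min; fluorescence was read at 490/535 nm (monomers) and 540/590 nm (aggregates).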

[7] = qHTS assay to test for compound auto fluorescence at 590 nm (red) in HepG2 cells (AID 720674)
Procedure, shortened: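 Rose Bengal sodium served as the red fluorophore standard. HepG2 monolayers (overnight attachment, MEM with 10% FBS) were exposed to test compounds for 1 hr at 37 C and read at Ex 540/Em 590 nm.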

[8] = qHTS assay to test for compound auto fluorescence at 535 nm (green) in HepG2 cells (AID 720675)
[9] = qHTS assay to test for compound auto fluorescence at 460 nm (blue) in HEK293 cells (AID 720678)
Procedure, shortened: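 Intrinsic compound fluorescence is recorded in live HEK293 cultures after overnight incubation at 37C, 5% CO2, using excitation 405 nm and emission 460 nm. Values are referenced to triamterene.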

[10] = qHTS assay to test for compound auto fluorescence at 590 nm (red) in HEK293 cells (AID 720679)
Procedure, shortened: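 Red autofluorescence, HEK293 cells: 2,000 cells/well; attach 4-5 hr 37C; add 23 nL cpd or DMSO; incubate o/n 37C 5% CO2; read Ex540/Em590; Rose Bengal sodium reference.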

Measured: Potency

CCCCCCCCCOCC1CO1 (stereo unspecified)
inactive: all assays above

O=C1c2ccccc2-c2ccccc21
active: [6] 55.9 µM
inactive: all other assays above

O=C(O)c1ccccc1C(=O)Nc1ccc(S(=O)(=O)Nc2nccs2)cc1
inactive: all assays above

COc1cc2c3cc1Oc1cc(ccc1O)C[C@@H]1c4c(cc(OC)c(O)c4Oc4ccc(cc4)C[C@@H]3N(C)CC2)CC[N+]1(C)C
inactive: all assays above

CCC(O)C(C)(C)C (stereo unspecified)
inactive: all assays above

CCC1COC(=O)O1 (stereo unspecified)
inactive: all assays above

CC(C)(C)c1ccc(C=O)cc1
inactive: all assays above

O=C(O)C(=O)Nc1cccc(-c2nn[nH]n2)c1
inactive: all assays above

CCCCCC1Nc2cc(C(F)(F)F)c(S(N)(=O)=O)cc2S(=O)(=O)N1 (stereo unspecified)
inactive: all assays above

CNCc1ccccc1
inactive: all assays above

FC(F)(F)/C(=N\OCC1OCCO1)c1ccc(Cl)cc1
inactive: all assays above

O=C(Oc1ccccc1C(=O)O)c1ccccc1O
inactive: all assays above

CC(=O)N(CC(O)CO)c1c(I)c(C(=O)NCC(O)CO)c(I)c(C(=O)NCC(O)CO)c1I (stereo unspecified)
not listed: [6]
inactive: all other assays above

CC(C)(c1ccc(Oc2ccc3c(c2)C(=O)OC3=O)cc1)c1ccc(Oc2ccc3c(c2)C(=O)OC3=O)cc1
not listed: [8]
inactive: all other assays above

CCCCOC(=O)C(C)OC(=O)CCC (stereo unspecified)
not listed: [6]
inactive: all other assays above

CCC(C)(C)C1CCC(=O)CC1
not listed: [9]
inactive: all other assays above

CCCCOC(=O)C(=O)OCCCC
not listed: [6]
inactive: all other assays above

CC(C)COC(=O)CC(C(=O)OCC(C)C)S(=O)(=O)O (stereo unspecified)
not listed: [6]
inactive: all other assays above

CC(C)COC(=O)/C=C/c1ccccc1
not listed: [8] | [9]
inactive: all other assays above

CNC(=O)NC
not listed: [7] | [8]
inactive: all other assays above

Cc1ccccc1OCC1CO1 (stereo unspecified)
not listed: [6]
inactive: all other assays above

CC(C)SCc1ccco1
not listed: [6]
inactive: all other assays above

CCCCCCCCOC(C)=O
not listed: [6]
inactive: all other assays above

Cc1nc(C)nc(N2C[C@@H](C)N(c3ccnc([C@@H](C)O)n3)[C@@H](C)C2)n1
not listed: [7]
inactive: all other assays above
